Experiment [1] is described as follows: inhibitors of TNFa-induced NFkB p65 translocation, primary screen, imaging, HUVEC, MLSMR starter and 10KST1 sets (AID 438;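 active = inhibition above 20% together with a positive visual image hit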;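 also: compound added about 3h40 before a 20 min TNFalpha stimulation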;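 as to inhibition: signal is the nuclear over cytoplasmic p65 intensity ratio per well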). To be noted: HUVEC TNFa-induced p65 nuclear translocation; cell count: measured here: nuclei count (cytotoxicity indicator), at 2.08 µM; inhibition: at 2 µM, stronger effect = higher value, 0% TNFa-plus-vehicle, 100% no-TNFa wells.
Experiment [2] in a line: reduction of polyQ htt aggregates in cells – imaging, exon1htt(103Q)mCFP cells, high-content imaging, primary screen (AID 483;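 active = visual image review flags a hit and inhibition of aggregation exceeds 20%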;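 also: compound exposure lasted 3 days before fixation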;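 as to nuclei count: percent of the per-plate median nuclei count of sample wells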). To be noted: exon1htt(103Q)mCFP cell line, aggregate imaging, at 2 µM; inhibition of aggregation: stronger effect = higher value; nuclei count: measured here: cell count, toxicity.
Experiment [3] can be described thus: endothelial E-selectin expression blockers – imaging, HUVEC, immunofluorescence, MLSMR starter and 10KST1 sets, primary screen (AID 487;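 active = visually confirmed hit in the image check and inhibition above 20%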;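 as to inhibition: signal is fraction of cell area covered by stained E-selectin grains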;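 as to nuclei count: 100% = median nuclei count of all wells on the same plate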). To be noted: HUVEC TNFalpha-induced E-selectin immunofluorescence imaging, at 2 µM; inhibition: stronger effect = higher value; nuclei count: measured here: cell number, toxicity.
In experiment [4] the target is Voltage-gated potassium channel subunit beta-2 (Rattus norvegicus) (UniProt P62483). As to the kind of experiment: inhibitors of rat Kvbeta2 reductase activity – biochemical, NADPH fluorescence, primary screen (AID 622;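 active = fluorescence slope higher than the sample average by over 3 SD, cut at about -0.22 in these data, passing the limit was not always enough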;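 also: slope of raw intensity against log time taken from 70 to 1610 s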). Conditions: recombinant KvBeta, 4-cyanobenzaldehyde reduction, at 10 µM, stronger effect = higher value.
Sequence of Voltage-gated potassium channel subunit beta-2 (Rattus norvegicus) (P62483 whole entry, looked up): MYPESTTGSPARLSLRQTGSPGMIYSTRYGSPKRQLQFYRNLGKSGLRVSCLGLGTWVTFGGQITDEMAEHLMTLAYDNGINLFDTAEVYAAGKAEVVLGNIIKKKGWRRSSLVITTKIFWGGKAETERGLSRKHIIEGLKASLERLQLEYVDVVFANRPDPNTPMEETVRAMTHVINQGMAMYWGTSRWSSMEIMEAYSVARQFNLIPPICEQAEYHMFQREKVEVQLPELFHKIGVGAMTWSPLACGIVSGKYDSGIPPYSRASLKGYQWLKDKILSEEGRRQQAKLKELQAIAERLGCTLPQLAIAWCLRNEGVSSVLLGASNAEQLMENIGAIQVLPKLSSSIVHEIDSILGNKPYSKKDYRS
The target is the same in experiment [5]. In words: enhancers of rat Kvbeta2 NADPH turnover – biochemical, NADPH fluorescence, primary screen (AID 623;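 active = NADPH fluorescence slope more negative than the mean of all samples by about 3 SD, 99.7% confidence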;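 also: fluorescence intensity change per second fitted from 20 to 320 s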). To be noted: Recombinant KvBeta, NADPH fluorescence decrease slope, 10 min; at 10 µM; stronger effect = lower value.
Experiment [6] deals with Alpha-2C adrenergic receptor (Homo sapiens) (UniProt P18825). As to the kind of experiment: compounds altering alpha2C-coupled GIRK flux – cell-based, HEK293 alpha2C/GIRK1/2, thallium flux, primary screen (AID 624).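 Also: slope of fluorescence ratio to pre-addition baseline per second over 15 to 24 s.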 To be noted: thallium flux BTC fluorescence, at 10 µM, actives lie on both sides.
Sequence of Alpha-2C adrenergic receptor (Homo sapiens) (P18825 whole entry, looked up): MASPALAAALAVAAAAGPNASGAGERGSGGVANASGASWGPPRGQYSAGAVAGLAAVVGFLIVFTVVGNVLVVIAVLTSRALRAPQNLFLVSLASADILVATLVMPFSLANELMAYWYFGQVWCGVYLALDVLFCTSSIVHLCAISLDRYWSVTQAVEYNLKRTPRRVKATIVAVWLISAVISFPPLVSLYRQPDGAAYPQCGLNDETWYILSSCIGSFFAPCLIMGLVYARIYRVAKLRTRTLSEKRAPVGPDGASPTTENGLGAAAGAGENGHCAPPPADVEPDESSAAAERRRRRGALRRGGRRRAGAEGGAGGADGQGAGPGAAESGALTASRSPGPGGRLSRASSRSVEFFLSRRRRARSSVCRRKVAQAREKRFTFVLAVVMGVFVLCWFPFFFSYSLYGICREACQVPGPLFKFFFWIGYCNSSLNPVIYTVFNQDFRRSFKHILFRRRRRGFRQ
Experiment [7] is described as follows: blockers of RIG-like receptor reporter activation – cell-based, Sendai virus stimulus, luciferase, 10K MLSCN set, TLR/RLR signaling modifier project, primary screen (AID 602276;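 active = inhibition at or above 50% at 10 µM; inactive = inhibition below 50%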;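 also: firefly luciferase from ISG56 promoter only with Renilla not read in this screen; 0% = Sendai virus plus DMSO and 100% = medium plus DMSO without virus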). To be noted: HEK293 RL24 IRF3 luciferase reporter, at 10 µM, stronger effect = higher value. A general note: Reporter assays use an easily measured gene product as a stand-in for the process of interest.

A short description of experiment [8]: TLR3 IRF3 reporter activation blockers – cell-based, poly I:C stimulus, luciferase, 10K MLSCN set, primary screen (AID 602277;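 active = inhibition of the reporter signal at or above 50%; inactive = inhibition below 50%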). To be noted: HEK293-TLR3 RL24 IRF3 luciferase reporter, at 10 µM, stronger effect = higher value.

Calls of active or inactive are those of the source.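 The calls were made as follows, unless noted: active = fluorescence slope after compound addition differing from the mean of all screened samples at 99.7% confidence, in either direction; inactive = the rest.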

In general, inhibition refers to the change of the read-out against control, counted positive when it falls.

Regarding `Cc1csc(NC(=O)c2ccoc2C)n1`, the cell count in experiment [1] stood at 435. Besides, the inhibition is 1.3% (inactive) in experiment [1], 9% (inactive) in experiment [3], -53.3% (inactive) in experiment [7] and -87.5% (inactive) in experiment [8]. For the same compound, the inhibition of aggregation in experiment [2] was -7.1% (inactive). In addition, the figures for the nuclei count in experiment [2] and in experiment [3] were 90.7% and 97.9%, respectively. Further, in experiment [4], the fluorescence slope is -0.534 (inactive). Also, in experiment [5], the NADPH fluorescence slope was 2.1e-05 (inactive). In addition, the slope in experiment [6] is 0.00451 (inactive).

For the compound `N#CC1=C(N)OC(c2ccccc2)=C(C#N)C1c1ccc2c(c1)OCO2` (centres undefined), the cell count in experiment [1] was found to be 609. Moreover, the inhibition in experiment [1] was -19.6% (inactive); in experiment [3] it was 29.2% (inactive); in experiment [7], -16.2% (inactive); in experiment [8], 10.8% (inactive). In experiment [2], the inhibition of aggregation is 6% (inactive). For the same compound, the nuclei count turned out to be 112% in experiment [2] and 96.1% in experiment [3]. Besides, in experiment [4], the fluorescence slope was -0.482 (inactive). Further, the NADPH fluorescence slope in experiment [5] was -9.1e-05 (inactive). Moreover, in experiment [6], the slope is 0.00651 (inactive).

As to `CCCOC(=O)c1[nH]c2c(c1C)C(=O)CC(c1cc(OC)c(OC)c(OC)c1)C2` (centres undefined), in experiment [1], the cell count amounted to 803. The inhibition in experiment [1] was 1.2% (inactive); in experiment [3], -90.3% (inactive); in experiment [7], 0.863% (inactive); in experiment [8], -18.2% (inactive). Also, the inhibition of aggregation in experiment [2] is 2.2% (inactive). For the same compound, the values for the nuclei count in experiment [2] and in experiment [3] were 114% and 118%, respectively. Further, the fluorescence slope in experiment [4] is -0.567 (inactive). The NADPH fluorescence slope in experiment [5] was -2.6e-05 (inactive). Moreover, the slope in experiment [6] was 0.00599 (inactive).

`CC1=C(C(=O)OC2CCCCC2)C(c2cccnc2)n2ncnc2N1` (centres undefined): the cell count in experiment [1] was 271. Further, the inhibition in experiment [1] is -9.3% (inactive); in experiment [3], 21.9% (inactive); in experiment [7], 7.24% (inactive); in experiment [8] it was 26.4% (inactive). Also, the inhibition of aggregation in experiment [2] was 10.8% (inactive). Also, the nuclei count in experiment [2] was 77.6%; in experiment [3], 34.7%. In experiment [4], the fluorescence slope was -0.327 (inactive). In addition, the NADPH fluorescence slope in experiment [5] was -6.6e-06 (inactive). For the same compound, the slope in experiment [6] was 0.00388 (inactive).

As to `COc1ccc(-n2ncc3c(N4CCC(C)CC4)ncnc32)cc1`, the cell count in experiment [1] stood at 575. For the same compound, the inhibition is -1.3% (inactive) in experiment [1], -10.8% (inactive) in experiment [3], 9.66% (inactive) in experiment [7] and -67.2% (inactive) in experiment [8]. Moreover, the inhibition of aggregation in experiment [2] is 17.5% (inactive). In addition, the values for the nuclei count in experiment [2] and in experiment [3] were 121% and 110%, respectively. The fluorescence slope in experiment [4] was -0.572 (inactive). In experiment [5], the NADPH fluorescence slope is -5e-05 (inactive). In addition, the slope in experiment [6] was 0.00789 (inactive).

As for `Cn1nnnc1SCc1cn2cccnc2n1`, the cell count in experiment [1] amounted to 227. Also, the inhibition in experiment [1] is 0.3% (inactive); in experiment [3], -25.9% (inactive); in experiment [7] it was 9.85% (inactive); in experiment [8], 9.08% (inactive). Also, the inhibition of aggregation in experiment [2] is 9.5% (inactive). For the same compound, the nuclei count in experiment [2] was 97.2%; in experiment [3], 117%. In experiment [4], the fluorescence slope is -0.106 (inactive). Moreover, the NADPH fluorescence slope in experiment [5] was 2.9e-05 (inactive). The slope in experiment [6] was 0.00615 (inactive).

Take `Cc1cccc(C2CC(c3ccc(Br)cc3)Nc3nc(N)nn32)c1` (centres undefined): in experiment [1], the cell count is 683. The inhibition was -15.7% (inactive) in experiment [1], -5.8% (inactive) in experiment [3], 20.8% (inactive) in experiment [7] and 25.1% (inactive) in experiment [8]. The inhibition of aggregation in experiment [2] was -3% (inactive). Also, the results for the nuclei count in experiment [2] and in experiment [3] were 95.1% and 105%, respectively. Besides, in experiment [4], the fluorescence slope is -0.443 (inactive). In addition, the NADPH fluorescence slope in experiment [5] is -5.3e-05 (inactive). In experiment [6], the slope is 0.00633 (inactive).

For `CC(=O)NC(=O)NC1CSCC1OC(C)=O` (centres undefined), in experiment [1], the cell count worked out at 590. Further, the inhibition in experiment [1] was 1.2% (inactive); in experiment [3] it was -110% (inactive); in experiment [7], 11% (inactive); in experiment [8] it was 12% (inactive). Further, the inhibition of aggregation in experiment [2] is 23.1% (inactive). Besides, the nuclei count in experiment [2] came to 99%; in experiment [3], 132%. For the same compound, in experiment [4], the fluorescence slope is -0.445 (inactive). The NADPH fluorescence slope in experiment [5] was -1.3e-05 (inactive). In experiment [6], the slope is 0.00811 (inactive).

Turning to `COc1ccccc1CC(=O)NCc1ccc2c(c1)OCO2`, in experiment [1], the cell count stood at 372. Besides, the inhibition in experiment [1] was -0.6% (inactive); in experiment [3], -81% (inactive); in experiment [7], 7.81% (inactive); in experiment [8] it was -10.6% (inactive). In addition, the inhibition of aggregation in experiment [2] is -2.1% (inactive). Moreover, the values for the nuclei count in experiment [2] and in experiment [3] were 101% and 114%, respectively. Besides, the fluorescence slope in experiment [4] was -0.392 (inactive). The NADPH fluorescence slope in experiment [5] was -5.4e-05 (inactive). Further, the slope in experiment [6] was 0.00532 (inactive).

Consider `CCCCCn1c(CN2CCN(c3cccc(Cl)c3)CC2)nc2c1c(=O)n(C)c(=O)n2C`, for which, in experiment [1], the cell count turned out to be 775. Moreover, the inhibition was 0.9% (inactive) in experiment [1], -32.5% (inactive) in experiment [3], -3% (inactive) in experiment [7] and -10.4% (inactive) in experiment [8]. In experiment [2], the inhibition of aggregation was -13% (inactive). Further, the results for the nuclei count in experiment [2] and in experiment [3] were 109% and 113%, respectively. Besides, in experiment [4], the fluorescence slope is -0.371 (inactive). Also, the NADPH fluorescence slope in experiment [5] is -6e-05 (inactive). In addition, the slope in experiment [6] is 0.00648 (inactive).

In the case of `Cc1noc(/C=C/N(C)C)c1S(=O)(=O)N1CCc2ccccc21`, the cell count in experiment [1] is 611. Besides, the inhibition is 3.4% (inactive) in experiment [1], -60.7% (inactive) in experiment [3], -1.69% (inactive) in experiment [7] and 55.2% (active) in experiment [8]. Also, the inhibition of aggregation in experiment [2] is 24.9% (inactive). In addition, the nuclei count in experiment [2] amounted to 89.8%; in experiment [3], 115%. Besides, the fluorescence slope in experiment [4] is -0.558 (inactive). For the same compound, the NADPH fluorescence slope in experiment [5] was -8.6e-06 (inactive). In addition, the slope in experiment [6] is 0.00715 (inactive).

As for `COc1ccc2c(c1OC)C(=O)N(c1ccc3c(c1)CCC3)C2=O`, in experiment [1], the cell count is 683. Further, the inhibition in experiment [1] was -13.1% (inactive); in experiment [3] it was -10.6% (inactive); in experiment [7], 8.67% (inactive); in experiment [8], -9.24% (inactive). For the same compound, the inhibition of aggregation in experiment [2] was -0.9% (inactive). In addition, the nuclei count in experiment [2] was determined as 103%; in experiment [3] it was 107%. Besides, the fluorescence slope in experiment [4] is -0.499 (inactive). Also, in experiment [5], the NADPH fluorescence slope is 3.4e-05 (inactive). Besides, in experiment [6], the slope was 0.00573 (inactive).

Turning to `O=C(Nc1ccccc1N1CCOCC1)c1ccc2ccccc2n1`, the cell count in experiment [1] came to 589. The inhibition in experiment [1] was -21.6% (inactive); in experiment [3], 17.1% (inactive); in experiment [7], -13.5% (inactive); in experiment [8], -46% (inactive). Moreover, in experiment [2], the inhibition of aggregation was -18.1% (inactive). Besides, the nuclei count in experiment [2] came out at 92.8%; in experiment [3], 94.6%. Further, in experiment [4], the fluorescence slope was -0.39 (inactive). Moreover, in experiment [5], the NADPH fluorescence slope is -4.7e-05 (inactive). Moreover, the slope in experiment [6] is 0.00386 (inactive).

With `O=C(Cn1nnc2ccccc2c1=O)NC1CCCc2ccccc21` (centres undefined), the cell count in experiment [1] was 485. Moreover, the inhibition in experiment [1] is -2.9% (inactive); in experiment [3], 10.6% (inactive); in experiment [7] it was 17% (inactive); in experiment [8], 25% (inactive). Besides, the inhibition of aggregation in experiment [2] is -0.1% (inactive). For the same compound, the nuclei count is 108% in experiment [2] and 92.5% in experiment [3]. The fluorescence slope in experiment [4] is -0.486 (inactive). The NADPH fluorescence slope in experiment [5] is -1.6e-05 (inactive). In experiment [6], the slope is 0.00524 (inactive).

(Values after PubChem BioAssay.)
